# Data from publication PMC11062922 (Nature Chemical Biology, 2023).
# Like-named read-outs stand apart in the source and are kept apart here.
# Target: Q6ZSR9 (human, UniProt Q6ZSR9)
# Conditions: read-out: apparent Kd, n = 1
# Chain of Q6ZSR9 (Q6ZSR9 whole entry, looked up): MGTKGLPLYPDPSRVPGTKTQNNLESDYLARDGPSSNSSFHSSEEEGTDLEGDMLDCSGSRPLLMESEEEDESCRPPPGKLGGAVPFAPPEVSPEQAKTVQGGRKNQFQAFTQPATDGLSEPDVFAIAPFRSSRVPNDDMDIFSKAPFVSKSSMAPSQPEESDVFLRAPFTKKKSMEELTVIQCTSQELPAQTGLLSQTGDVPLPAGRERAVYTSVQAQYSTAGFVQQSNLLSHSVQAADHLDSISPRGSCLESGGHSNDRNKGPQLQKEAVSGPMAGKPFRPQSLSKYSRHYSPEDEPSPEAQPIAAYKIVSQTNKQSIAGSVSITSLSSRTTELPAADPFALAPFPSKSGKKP
substance,measurement,setting,value
Lestaurtinib,potency estimated from few doses,"compound concentrations:100 nM and 1000 nM (sheet 'Lestaurtinib' of Supplementary Table 1),run:Lestaurtinib_02496_R1,Plate:MR013",65.5 nM
same,potency estimated from few doses,"compound concentrations:100 nM and 1000 nM (sheet 'Lestaurtinib' of Supplementary Table 1),run:Lestaurtinib_02496_R2,Plate:MR013",59.5 nM
same,potency estimated from few doses,"compound concentrations:100 nM and 1000 nM (sheet 'Lestaurtinib' of Supplementary Table 1),run:Lestaurtinib_02496_R3,Plate:MR013",66.8 nM
same,potency estimated from few doses,"compound concentrations:100 nM and 1000 nM (sheet 'Lestaurtinib' of Supplementary Table 1),run:Lestaurtinib_02566_R2,Plate:MR014",55.7 nM
same,potency estimated from few doses,"compound concentrations:100 nM and 1000 nM (sheet 'Lestaurtinib' of Supplementary Table 1),run:Lestaurtinib_02566_R3,Plate:MR014",80.5 nM
same,potency estimated from few doses,"compound concentrations:100 nM and 1000 nM (sheet 'Lestaurtinib' of Supplementary Table 1),run:Lestaurtinib_02572_R1,Plate:MR015",40.6 nM
same,potency estimated from few doses,"compound concentrations:100 nM and 1000 nM (sheet 'Lestaurtinib' of Supplementary Table 1),run:Lestaurtinib_02572_R2,Plate:MR015",74.4 nM
same,potency estimated from few doses,"compound concentrations:100 nM and 1000 nM (sheet 'Lestaurtinib' of Supplementary Table 1),run:Lestaurtinib_02572_R3,Plate:MR015",48.9 nM
same,potency estimated from few doses,"compound concentrations:100 nM and 1000 nM (sheet 'Lestaurtinib' of Supplementary Table 1),run:Lestaurtinib_02577_R1,Plate:MR016",63.4 nM
same,potency estimated from few doses,"compound concentrations:100 nM and 1000 nM (sheet 'Lestaurtinib' of Supplementary Table 1),run:Lestaurtinib_02577_R2,Plate:MR016",53.4 nM
same,potency estimated from few doses,"compound concentrations:100 nM and 1000 nM (sheet 'Lestaurtinib' of Supplementary Table 1),run:Lestaurtinib_02577_R3,Plate:MR016",59.4 nM
same,potency estimated from few doses,"compound concentrations:100 nM and 1000 nM (sheet 'Lestaurtinib' of Supplementary Table 1),run:Lestaurtinib_02584_R1,Plate:MR017",92.8 nM
same,potency estimated from few doses,"compound concentrations:100 nM and 1000 nM (sheet 'Lestaurtinib' of Supplementary Table 1),run:Lestaurtinib_02584_R2,Plate:MR017",64.9 nM
same,potency estimated from few doses,"compound concentrations:100 nM and 1000 nM (sheet 'Lestaurtinib' of Supplementary Table 1),run:Lestaurtinib_02584_R3,Plate:MR017",79 nM
same,potency estimated from few doses,"compound concentrations:100 nM and 1000 nM (sheet 'Lestaurtinib' of Supplementary Table 1),run:Lestaurtinib_02601_R1,Plate:MR018",49.8 nM
same,potency estimated from few doses,"compound concentrations:100 nM and 1000 nM (sheet 'Lestaurtinib' of Supplementary Table 1),run:Lestaurtinib_02601_R3,Plate:MR018",44.4 nM
same,potency estimated from few doses,"compound concentrations:100 nM and 1000 nM (sheet 'Lestaurtinib' of Supplementary Table 1),run:Lestaurtinib_02606_R2,Plate:MR019",52 nM
same,potency estimated from few doses,"compound concentrations:100 nM and 1000 nM (sheet 'Lestaurtinib' of Supplementary Table 1),run:Lestaurtinib_02606_R3,Plate:MR019",60.4 nM
same,potency estimated from few doses,"compound concentrations:100 nM and 1000 nM (sheet 'Lestaurtinib' of Supplementary Table 1),run:Lestaurtinib_02624_R2,Plate:MR020",61.1 nM
same,potency estimated from few doses,"compound concentrations:100 nM and 1000 nM (sheet 'Lestaurtinib' of Supplementary Table 1),run:Lestaurtinib_02624_R3,Plate:MR020",55.5 nM
same,potency estimated from few doses,"compound concentrations:100 nM and 1000 nM (sheet 'Lestaurtinib' of Supplementary Table 1),run:Lestaurtinib_02724_R2,Plate:MR021",51.2 nM
same,potency estimated from few doses,"compound concentrations:100 nM and 1000 nM (sheet 'Lestaurtinib' of Supplementary Table 1),run:Lestaurtinib_02724_R3,Plate:MR021",61.2 nM
same,potency estimated from few doses,"compound concentrations:100 nM and 1000 nM (sheet 'Lestaurtinib' of Supplementary Table 1),run:Lestaurtinib_02741_R1,Plate:MR023",77.1 nM
same,potency estimated from few doses,"compound concentrations:100 nM and 1000 nM (sheet 'Lestaurtinib' of Supplementary Table 1),run:Lestaurtinib_02741_R2,Plate:MR023",85.4 nM
same,potency estimated from few doses,"compound concentrations:100 nM and 1000 nM (sheet 'Lestaurtinib' of Supplementary Table 1),run:Lestaurtinib_02741_R3,Plate:MR023",77.2 nM
same,potency estimated from few doses,"compound concentrations:100 nM and 1000 nM (sheet 'Lestaurtinib' of Supplementary Table 1),run:Lestaurtinib_02748_R1,Plate:MR024",67.4 nM
same,potency estimated from few doses,"compound concentrations:100 nM and 1000 nM (sheet 'Lestaurtinib' of Supplementary Table 1),run:Lestaurtinib_02748_R2,Plate:MR024",46.2 nM
same,potency estimated from few doses,"compound concentrations:100 nM and 1000 nM (sheet 'Lestaurtinib' of Supplementary Table 1),run:Lestaurtinib_02748_R3,Plate:MR024",66.5 nM
same,potency estimated from few doses,"compound concentrations:100 nM and 1000 nM (sheet 'Lestaurtinib' of Supplementary Table 1),run:Lestaurtinib_02752_R1,Plate:MR025",48.7 nM
same,potency estimated from few doses,"compound concentrations:100 nM and 1000 nM (sheet 'Lestaurtinib' of Supplementary Table 1),run:Lestaurtinib_02765_R2,Plate:MR026",131 nM
same,potency estimated from few doses,"compound concentrations:100 nM and 1000 nM (sheet 'Lestaurtinib' of Supplementary Table 1),run:Lestaurtinib_02765_R3,Plate:MR026",71.7 nM
same,potency estimated from few doses,"compound concentrations:100 nM and 1000 nM (sheet 'Lestaurtinib' of Supplementary Table 1),run:Lestaurtinib_02766_R1,Plate:MR027",47.5 nM
same,potency estimated from few doses,"compound concentrations:100 nM and 1000 nM (sheet 'Lestaurtinib' of Supplementary Table 1),run:Lestaurtinib_02766_R2,Plate:MR027",37.3 nM
same,potency estimated from few doses,"compound concentrations:100 nM and 1000 nM (sheet 'Lestaurtinib' of Supplementary Table 1),run:Lestaurtinib_02766_R3,Plate:MR027",47 nM
same,potency estimated from few doses,"compound concentrations:100 nM and 1000 nM (sheet 'Lestaurtinib' of Supplementary Table 1),run:Lestaurtinib_02768_R1,Plate:MR028",48.3 nM
same,potency estimated from few doses,"compound concentrations:100 nM and 1000 nM (sheet 'Lestaurtinib' of Supplementary Table 1),run:Lestaurtinib_02768_R2,Plate:MR028",49.7 nM
same,potency estimated from few doses,"compound concentrations:100 nM and 1000 nM (sheet 'Lestaurtinib' of Supplementary Table 1),run:Lestaurtinib_02768_R3,Plate:MR028",57.7 nM
same,potency estimated from few doses,"compound concentrations:100 nM and 1000 nM (sheet 'Lestaurtinib' of Supplementary Table 1),run:Lestaurtinib_02795_R1,Plate:MR022",67.2 nM
same,potency estimated from few doses,"compound concentrations:100 nM and 1000 nM (sheet 'Lestaurtinib' of Supplementary Table 1),run:Lestaurtinib_02795_R2,Plate:MR022",73.9 nM
same,potency estimated from few doses,"compound concentrations:100 nM and 1000 nM (sheet 'Lestaurtinib' of Supplementary Table 1),run:Lestaurtinib_02802_R1,Plate:MR029",52.5 nM
same,potency estimated from few doses,"compound concentrations:100 nM and 1000 nM (sheet 'Lestaurtinib' of Supplementary Table 1),run:Lestaurtinib_02802_R2,Plate:MR029",43.8 nM
same,potency estimated from few doses,"compound concentrations:100 nM and 1000 nM (sheet 'Lestaurtinib' of Supplementary Table 1),run:Lestaurtinib_02896_R3,Plate:MR030",88 nM
same,potency estimated from few doses,"compound concentrations:100 nM and 1000 nM (sheet 'Lestaurtinib' of Supplementary Table 1),run:Lestaurtinib_03172_R1,Plate:MR031",51.8 nM
